# PubChem BioAssay (Tox21)
# Records with an inconclusive call do not appear. A number with no mark means an inactive call. Active and inactive are the calls of the source. Calls follow the shape of the dose curve; as a rule, active = well fitted activation curve with a large enough effect in the repeat runs; inconclusive = weak or mixed curves; inactive = flat fitted curve, though single readings scatter. Positions of bridges follow the written chain, without caps; N, C: chain ends. Where a SMILES comes first, the peptide text is derived from it. Non-standard residues stand in square brackets, D forms with d. Residues, ends and D or L forms follow the SMILES beside them. hArg = N=C(N)NCCCC[C@H](N)C(=O)O; Mpa = O=C(O)CCS
# Assay: A CellTox Green Cytotoxicity Assay to monitor cytotoxicity in HepG2 cells - 16 hour (AID 1224876); also: nearly all actives have a fitted effect of over 45% in size
# Conditions: CellTox Green fluorescence; series mostly up to 76.8 µM; cytotoxicity increase: at the top concentration
# Outline: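 HepG2 cells were seeded together with the CellTox Green dye at 600 cells/well, left 5 h at 37 C/5% CO2, then given compounds in DMSO. Fluorescence from dye bound to dead-cell DNA was read repeatedly over 40 h of treatment at 37 C.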
# % is scaled to controls: 0 for no effect and ±100 for the full control effect; potency is read from the fitted curve at half-maximal effect.
SMILES,cytotoxicity increase,Potency
COc1ccc2c(c1)c1c3n2CCN(C)C3=NCC1,0.381% [at 35.3 µM],
Cn1c(=O)c2[nH]c(Br)nc2n(C)c1=O,-10.3% [at 35.3 µM],
CC(=O)C1C(=O)C=C(C)OC1=O (configuration not stated),-1.93%,
CN(C)CCN(C)CCO,1.56%,
CC(C)C1OCCN1CCOC(=O)NCCCCCCNC(=O)OCCN1CCOC1C(C)C (configuration not stated),4.78%,
CC(=O)O[C@H]1C[C@@H]2CC[C@@]1(C)C2(C)C,4.42%,
CN1C[C@@H]2C[C@H]1CN2c1cc2c(cc1F)c(=O)c(C(=O)O)cn2C1CC1,2.35% [at 15.8 µM],
CC1(C)CC(OC(=O)CCCCCCCCC(=O)OC2CC(C)(C)NC(C)(C)C2)CC(C)(C)N1,-5.51% [at 15.8 µM],
C=Cc1ccc(C(C)(C)C)cc1,21.8%,
CCOc1ccccc1OCC1CNCCO1 (configuration not stated),0.64% [at 35.3 µM],
N[C@@H](Cc1ccc(O)cc1)C(=O)O,-12.3% [at 6.97 µM],
O=C(CCCCC(=O)Nc1c(I)cc(I)c(C(=O)O)c1I)Nc1c(I)cc(I)c(C(=O)O)c1I,-0.347% [at 35.3 µM],
O=C1NC(c2ccccc2)(c2ccccc2)C(=O)N1COP(=O)(O)O,6.17% [at 35.3 µM],
OCCN1CCOCC1,-5.96%,
CC(C)c1ccc(C=O)cc1,2.37%,
COc1c2occc2c(OC)c2c(=O)cc(C)oc12,-8.35% [at 35.3 µM],
CCCCOCCOC(=O)COc1ccc(Cl)cc1Cl,2.7%,
CCC(C(=O)OCCN1CCOC(c2ccccc2)C1C)c1ccccc1 (configuration not stated),-11.2% [at 35.3 µM],
C=C(C)[C@@H]1CC=C(C)CC1,9.63%,

SMILES,cytotoxicity increase,Potency
CC(=O)CC(=O)Nc1ccc(C)cc1C,-9.69%,
c1ccc2cnccc2c1,-5.3%,
CN(C)CCOC(=O)C(c1ccccc1)C1(O)CCCC1 (configuration not stated),-0.0105% [at 35.3 µM],
NCc1ccc(S(N)(=O)=O)cc1,-11.1% [at 35.3 µM],
COc1cc(/C=C/C(N)=O)cc(OC)c1OC,-33.8% [at 35.3 µM],
NC(=O)[C@@H]1CSSCCC(=O)N[C@@H](CCCCN=C(N)N)C(=O)NCC(=O)N[C@@H](CC(=O)O)C(=O)N[C@@H](Cc2c[nH]c3ccccc23)C(=O)N2CCC[C@H]2C(=O)N1 ([Mpa][hArg]GDWPC-NH2; disulfide 1-7),0.979% [at 35.3 µM],
O=C1c2ccccc2C(=O)c2cc(Cl)ccc21,-1.12% [at 6.97 µM],
Fc1ccccc1,-3.15%,
CC(C)(CO)C(O)C(=O)NCCCO (configuration not stated),1.17%,
CC(=O)c1cc(C)oc1C,-13.9%,
COc1cc(OC)nc(O[C@H](C(=O)O)C(OC)(c2ccccc2)c2ccccc2)n1,2.26% [at 35.3 µM],
CCO,-6.16%,
C=C(C)c1cccc(C(C)(C)N=C=O)c1,0.804%,
C=CC/C=C/C,3.97%,
CCCCCCCCCOC(=O)CCCCC(=O)OCCCCCCC,,24.5 µM (active)
CC(=O)N[C@@H](CO)C(=O)N[C@@H](CC(=O)O)C(=O)N[C@@H](CCCCN)C(=O)N1CCC[C@H]1C(=O)O (Ac-SDKP-OH),-0.107% [at 35.3 µM],
CCC/C=C(\C=O)CC,0.605%,
CC(C)OC(=O)CCC(=O)OC(C)C,-14.7%,
